# Results with a measured potency or affinity are listed apart.
# How the values were obtained:
# Klebsiella pneumoniae = details: Concentration 32 ug.mL-1;; ASSAY_TEST Inhibition of Bacterial Growth; detection method Absorption (OD600); MEDIA CAMHB; plate type 384well; NBS; CORNING #3640; time 18 hr
# Candida albicans = details: Concentration 32 ug.mL-1; ASSAY_TEST Inhibition of Fungal Growth; detection method Absorption (OD530)
# Cryptococcus neoformans = details: Concentration 32 ug.mL-1; ASSAY_TEST Inhibition of Fungal Growth; detection method Resazurin; Absorption (OD600-OD570); plate type 384well; NBS; CORNING #3640
structure (smiles),measurement,setting,value
Cc1ccc(C)c(Cn2nc3n(CCC(C)C)c(=O)c4sccc4n3c2=O)c1,Inhibition,Klebsiella pneumoniae,11.36%
same,Inhibition,Candida albicans,0.71%
same,Inhibition,Cryptococcus neoformans,-24.6%
COC(=O)c1ccc(NC(=O)Cn2c(=O)c3nnc(C(C)C)n3c3ccccc32)cc1,Inhibition,Klebsiella pneumoniae,11.69%
same,Inhibition,Candida albicans,-0.03%
same,Inhibition,Cryptococcus neoformans,-26.77%
Cc1cccc(C)c1NC(=O)CSc1nnc2c3cc(-c4ccccc4)nn3ccn12,Inhibition,Klebsiella pneumoniae,-14.45%
same,Inhibition,Candida albicans,-0.49%
same,Inhibition,Cryptococcus neoformans,-6.46%
O=C(Cn1nc2ccc(SC3CCCCC3)nn2c1=O)Nc1ccc2c(c1)OCO2,Inhibition,Klebsiella pneumoniae,-18.44%
same,Inhibition,Candida albicans,1.48%
same,Inhibition,Cryptococcus neoformans,-3.38%
Cc1cc(C)cc(Nc2nc(C)cc3nn(CC(=O)Nc4ccc(Cl)cc4)c(=O)n23)c1,Inhibition,Klebsiella pneumoniae,13.53%
same,Inhibition,Candida albicans,5.41%
same,Inhibition,Cryptococcus neoformans,-4.1%
CC1CCCN(c2nccn3c(=O)n(CC(=O)Nc4ccc(Br)cc4F)nc23)C1 (stereo not given),Inhibition,Klebsiella pneumoniae,5.81%
same,Inhibition,Candida albicans,5.05%
same,Inhibition,Cryptococcus neoformans,-8.97%
COc1ccccc1-n1ccn2c(SCC(=O)Nc3ccc4c(c3)OCO4)nnc2c1=O,Inhibition,Klebsiella pneumoniae,8.58%
same,Inhibition,Candida albicans,4.47%
same,Inhibition,Cryptococcus neoformans,-4.47%
COc1ccc(Cl)cc1NC(=O)Cn1nc2c3cc(-c4ccc(C)cc4)nn3ccn2c1=O,Inhibition,Klebsiella pneumoniae,5.55%
same,Inhibition,Candida albicans,14.91%
same,Inhibition,Cryptococcus neoformans,-9.24%
Cc1ccc(NC(=O)Cn2nc3c4cc(-c5ccc(C)c(C)c5)nn4ccn3c2=O)c(Cl)c1,Inhibition,Klebsiella pneumoniae,13.54%
same,Inhibition,Candida albicans,-1.09%
same,Inhibition,Cryptococcus neoformans,-13%
CCC(C)NC(=O)Cn1nc2n(CCC(=O)NC3CCCCC3)c(=O)c3ccccc3n2c1=O (stereo not given),Inhibition,Klebsiella pneumoniae,-2.01%
same,Inhibition,Candida albicans,3.91%
same,Inhibition,Cryptococcus neoformans,-20.86%
Cc1c(Cl)cccc1-n1ccn2c(=O)n(Cc3c(F)cccc3Cl)nc2c1=O,Inhibition,Klebsiella pneumoniae,1.26%
same,Inhibition,Candida albicans,11.96%
same,Inhibition,Cryptococcus neoformans,-12.75%
O=C(Cn1nc2c(SC3CCCCC3)nccn2c1=O)N1CCN(c2ccccc2)CC1,Inhibition,Klebsiella pneumoniae,7.42%
same,Inhibition,Candida albicans,1.71%
same,Inhibition,Cryptococcus neoformans,-1.45%
CCc1ccccc1NC(=O)Cn1nc2c(SCc3ccc(Cl)cc3)nccn2c1=O,Inhibition,Klebsiella pneumoniae,13.77%
same,Inhibition,Candida albicans,2.88%
same,Inhibition,Cryptococcus neoformans,-20.04%
CC(C)CCn1c(=O)c2sccc2n2c(=O)n(CC(N)=O)nc12,Inhibition,Klebsiella pneumoniae,10.09%
same,Inhibition,Candida albicans,-1.13%
same,Inhibition,Cryptococcus neoformans,-22.72%
COc1cccc(NC(=O)Cn2c(=O)c3nnc(C(C)C)n3c3ccccc32)c1,Inhibition,Klebsiella pneumoniae,16.14%
same,Inhibition,Candida albicans,3.17%
same,Inhibition,Cryptococcus neoformans,-13.4%
COc1ccc(NC(=O)c2ccc3nn(CC(=O)Nc4cccc(SC)c4)c(=O)n3c2)cc1,Inhibition,Klebsiella pneumoniae,-1.25%
same,Inhibition,Candida albicans,7.63%
same,Inhibition,Cryptococcus neoformans,-24.03%
COC(=O)c1cccc(NC(=O)Cn2nc3c(N4CCCCCC4)nccn3c2=O)c1,Inhibition,Klebsiella pneumoniae,3.15%
same,Inhibition,Candida albicans,2.05%
same,Inhibition,Cryptococcus neoformans,-12.46%
C=Cc1ccc(CSc2nnc3c(=O)n(-c4ccc(F)cc4)ccn23)cc1,Inhibition,Klebsiella pneumoniae,9.66%
same,Inhibition,Candida albicans,4.46%
same,Inhibition,Cryptococcus neoformans,-8.26%
COc1ccc(NC(=O)Cn2nc3c(SCc4ccc(Cl)cc4)nccn3c2=O)cc1OC,Inhibition,Klebsiella pneumoniae,3.8%
same,Inhibition,Candida albicans,27.48%
same,Inhibition,Cryptococcus neoformans,-20.96%
CCCCn1c(=O)c2sccc2n2c(=O)n(CC(=O)NC(C)CC)nc12 (stereo not given),Inhibition,Klebsiella pneumoniae,-2.58%
same,Inhibition,Candida albicans,3.27%
same,Inhibition,Cryptococcus neoformans,-15.7%
CCc1ccc(NC(=O)Cn2c(=O)c3nnc(C(C)C)n3c3ccccc32)cc1,Inhibition,Klebsiella pneumoniae,8.25%
same,Inhibition,Candida albicans,26.99%
same,Inhibition,Cryptococcus neoformans,-22.84%
CC(C)CCNC(=O)CSc1nnc2c3cc(-c4ccccc4)nn3ccn12,Inhibition,Klebsiella pneumoniae,15.29%
same,Inhibition,Candida albicans,4.42%
same,Inhibition,Cryptococcus neoformans,-17.81%
Cc1ccc(NC(=O)Cn2c(=O)c3nnc(C(C)C)n3c3ccccc32)cc1F,Inhibition,Klebsiella pneumoniae,13.19%
same,Inhibition,Candida albicans,0.6%
same,Inhibition,Cryptococcus neoformans,-30.05%
CCCCOc1ccc(-c2cc3c4nnc(SCC(=O)Nc5cccc(C)c5C)n4ccn3n2)cc1,Inhibition,Klebsiella pneumoniae,1.05%
same,Inhibition,Candida albicans,-0.05%
same,Inhibition,Cryptococcus neoformans,-18.62%
COc1cccc(NC(=O)Cn2nc3c(=O)n(-c4ccc(Br)cc4)ccn3c2=O)c1,Inhibition,Klebsiella pneumoniae,6.98%
same,Inhibition,Candida albicans,1.08%
same,Inhibition,Cryptococcus neoformans,-6.3%
COc1cc(NC(=O)CSc2nnc3c(=O)n(-c4ccccc4)ccn23)cc(OC)c1,Inhibition,Klebsiella pneumoniae,17.43%
same,Inhibition,Candida albicans,0.46%
same,Inhibition,Cryptococcus neoformans,-23.26%
Cc1cccc(N(Cc2cccc(F)c2)S(=O)(=O)c2cccn3c(C)nnc23)c1,Inhibition,Klebsiella pneumoniae,14.45%
same,Inhibition,Candida albicans,2.26%
same,Inhibition,Cryptococcus neoformans,-8.56%
Cc1cc2nn(CC(=O)NC3CCCCC3)c(=O)n2c(Nc2ccc(F)c(C)c2)n1,Inhibition,Klebsiella pneumoniae,19.39%
same,Inhibition,Candida albicans,3.39%
same,Inhibition,Cryptococcus neoformans,-7.59%
N#Cc1ccc(NC(=O)Cn2nc3c(SCc4ccc(Cl)cc4)nccn3c2=O)cc1,Inhibition,Klebsiella pneumoniae,12.55%
same,Inhibition,Candida albicans,4.94%
same,Inhibition,Cryptococcus neoformans,-19.24%
O=C(Cn1nc2c(N3CCOCC3)nccn2c1=O)NCc1cccs1,Inhibition,Klebsiella pneumoniae,15.07%
same,Inhibition,Candida albicans,2.44%
same,Inhibition,Cryptococcus neoformans,-8.25%
CC(C)Sc1ccc2nn(CC(=O)Nc3ccc(Cl)cc3F)c(=O)n2n1,Inhibition,Klebsiella pneumoniae,7.97%
same,Inhibition,Candida albicans,16.98%
same,Inhibition,Cryptococcus neoformans,-18.57%
Cc1cc(C)cc(NC(=O)Cn2nc3c(Sc4cccc(C)c4)nc4ccccc4n3c2=O)c1,Inhibition,Klebsiella pneumoniae,5.29%
same,Inhibition,Candida albicans,1.16%
same,Inhibition,Cryptococcus neoformans,-15.02%
O=C(Cn1nc2c(Sc3cccc(F)c3)nccn2c1=O)N1CCN(c2ccccc2)CC1,Inhibition,Klebsiella pneumoniae,4.19%
same,Inhibition,Candida albicans,0.68%
same,Inhibition,Cryptococcus neoformans,-2.85%
O=C(Cn1nc2n(Cc3ccc(F)cc3)c(=O)c3ccccc3n2c1=O)Nc1ccc2c(c1)OCO2,Inhibition,Klebsiella pneumoniae,8.5%
same,Inhibition,Candida albicans,5.19%
same,Inhibition,Cryptococcus neoformans,-6.14%
Cc1ccc(-c2ccc3nn(CC(=O)N4CCN(c5ccccc5F)CC4)c(=O)n3n2)cc1C,Inhibition,Klebsiella pneumoniae,9.79%
same,Inhibition,Candida albicans,0.84%
same,Inhibition,Cryptococcus neoformans,-7.8%
Cc1cccc(Sc2nccn3c(=O)n(CC(=O)N4CCN(c5ccccc5)CC4)nc23)c1,Inhibition,Klebsiella pneumoniae,4.67%
same,Inhibition,Candida albicans,0.98%
same,Inhibition,Cryptococcus neoformans,-15.76%
Cc1cccc(CN(c2ccc(C(C)C)cc2)S(=O)(=O)c2cccn3c(C)nnc23)c1,Inhibition,Klebsiella pneumoniae,9.59%
same,Inhibition,Candida albicans,3.05%
same,Inhibition,Cryptococcus neoformans,-9.59%
Cc1ccccc1CN(c1ccc(C(C)C)cc1)S(=O)(=O)c1cccn2c(C)nnc12,Inhibition,Klebsiella pneumoniae,8.89%
same,Inhibition,Candida albicans,4.49%
same,Inhibition,Cryptococcus neoformans,-10.58%
COc1ccc(-c2cc3c4nn(CC(=O)Nc5ccc(C)c(C)c5)c(=O)n4ccn3n2)cc1,Inhibition,Klebsiella pneumoniae,5.79%
same,Inhibition,Candida albicans,-0.09%
same,Inhibition,Cryptococcus neoformans,-15.38%
COc1ccc(OC)c(NC(=O)Cn2nc3ccc(-c4ccc(Cl)cc4)nn3c2=O)c1,Inhibition,Klebsiella pneumoniae,15.39%
same,Inhibition,Candida albicans,0.24%
same,Inhibition,Cryptococcus neoformans,-17.15%
C=Cc1ccc(CN(c2cccc(Cl)c2)S(=O)(=O)c2cccn3c(C)nnc23)cc1,Inhibition,Klebsiella pneumoniae,6.94%
same,Inhibition,Candida albicans,1.33%
same,Inhibition,Cryptococcus neoformans,-16.09%
O=C(Cn1nc2c3cc(-c4ccc(F)cc4)nn3ccn2c1=O)Nc1ccccc1,Inhibition,Klebsiella pneumoniae,5.09%
same,Inhibition,Candida albicans,9.56%
same,Inhibition,Cryptococcus neoformans,-11.97%
O=C(Cn1nc2c(N3CCOCC3)nccn2c1=O)Nc1cc(C(F)(F)F)ccc1Cl,Inhibition,Klebsiella pneumoniae,12.08%
same,Inhibition,Candida albicans,2.84%
same,Inhibition,Cryptococcus neoformans,-4.39%
COc1cc(OC)c(NC(=O)Cn2nc3ccc(Sc4cccc(F)c4)nn3c2=O)cc1Cl,Inhibition,Klebsiella pneumoniae,2.02%
same,Inhibition,Candida albicans,6.91%
same,Inhibition,Cryptococcus neoformans,-5.99%
COc1ccc(NC(=O)CSc2nnc3c(=O)n(-c4ccc(Br)cc4)ccn23)cc1,Inhibition,Klebsiella pneumoniae,8.82%
same,Inhibition,Candida albicans,5.75%
same,Inhibition,Cryptococcus neoformans,-12.25%
COc1ccc(-c2cc3c4nnc(CCC(=O)NCc5ccc(OC)c(OC)c5)n4ccn3n2)cc1,Inhibition,Klebsiella pneumoniae,12.53%
same,Inhibition,Candida albicans,2.24%
same,Inhibition,Cryptococcus neoformans,-11.61%
Cc1ccc(-n2ccn3c(SC(C)C(=O)Nc4ccc5c(c4)OCCO5)nnc3c2=O)cc1C (stereo not given),Inhibition,Klebsiella pneumoniae,15.49%
same,Inhibition,Candida albicans,0.29%
same,Inhibition,Cryptococcus neoformans,-6.97%
CCOc1ccc(NC(=O)Cn2nc3c(Sc4ccc(C)cc4C)nccn3c2=O)cc1,Inhibition,Klebsiella pneumoniae,3.27%
same,Inhibition,Candida albicans,6.36%
same,Inhibition,Cryptococcus neoformans,-11.66%
CCCCOc1ccc(-c2cc3c4nnc(SCC(=O)Nc5ccc(F)cc5)n4ccn3n2)cc1,Inhibition,Klebsiella pneumoniae,3.87%
same,Inhibition,Candida albicans,-1.37%
same,Inhibition,Cryptococcus neoformans,-16.65%
O=c1c2nnc(SCc3ccccc3Cl)n2ccn1-c1ccc(F)c(F)c1,Inhibition,Klebsiella pneumoniae,8.56%
same,Inhibition,Candida albicans,3.72%
same,Inhibition,Cryptococcus neoformans,-8.25%
Cc1cccc(NC(=O)Cn2nc3c(SCc4ccc(Cl)cc4)nccn3c2=O)c1C,Inhibition,Klebsiella pneumoniae,15.65%
same,Inhibition,Candida albicans,5.99%
same,Inhibition,Cryptococcus neoformans,-31.05%
O=C(CSc1nc2ccccc2n2cnnc12)NCc1ccccc1Cl,Inhibition,Klebsiella pneumoniae,2.85%
same,Inhibition,Candida albicans,0.3%
same,Inhibition,Cryptococcus neoformans,-14.6%
CC(C)CCn1c(=O)c2sccc2n2c(=O)n(CC(=O)N(C)c3ccccc3)nc12,Inhibition,Klebsiella pneumoniae,0.74%
same,Inhibition,Candida albicans,-2.64%
same,Inhibition,Cryptococcus neoformans,-16.67%
O=S(=O)(c1ccc2nncn2c1)N(Cc1cc(F)cc(F)c1)c1ccc2c(c1)OCO2,Inhibition,Klebsiella pneumoniae,11.56%
same,Inhibition,Candida albicans,2.54%
same,Inhibition,Cryptococcus neoformans,-7.84%
CCCCOc1ccc(-c2cc3c4nnc(SCC(=O)Nc5c(C)cccc5CC)n4ccn3n2)cc1,Inhibition,Klebsiella pneumoniae,-16.94%
same,Inhibition,Candida albicans,-2.13%
same,Inhibition,Cryptococcus neoformans,-12.87%
COc1cccc(-n2ccn3c(SCC#N)nnc3c2=O)c1,Inhibition,Klebsiella pneumoniae,2.74%
same,Inhibition,Candida albicans,3.51%
same,Inhibition,Cryptococcus neoformans,-7.4%
COc1cccc(Oc2nccn3c(=O)n(CC(=O)NCc4ccc(SC)cc4)nc23)c1,Inhibition,Klebsiella pneumoniae,15.38%
same,Inhibition,Candida albicans,2.58%
same,Inhibition,Cryptococcus neoformans,-5.89%
COc1cc(NC(=O)Cn2nc3n(CCc4ccccc4)c(=O)c4ccccc4n3c2=O)cc(OC)c1,Inhibition,Klebsiella pneumoniae,10.27%
same,Inhibition,Candida albicans,12%
same,Inhibition,Cryptococcus neoformans,-22.83%
CCC(Sc1nnc2c(=O)n(-c3cccc(OC)c3)ccn12)C(=O)Nc1cc(OC)ccc1OC (stereo not given),Inhibition,Klebsiella pneumoniae,1.63%
same,Inhibition,Candida albicans,1.95%
same,Inhibition,Cryptococcus neoformans,-10.37%
O=C(CSc1nnc2c(=O)n(-c3ccc(F)cc3)ccn12)c1ccccc1Cl,Inhibition,Klebsiella pneumoniae,14.55%
same,Inhibition,Candida albicans,8.47%
same,Inhibition,Cryptococcus neoformans,-13.46%
